Source: PubChem BioAssay (NCI)
About 83,000 compounds went through this panel and 20% of them were active in at least one assay; those are over-represented in the sample as a whole.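 The test compound was applied at a single concentration to cells in 96-well plates for 48 hours, and percent growth was recorded.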 Active and inactive are the calls of the source. Rule for the calls: active = growth percent below 10; inactive = the rest.

test system: HL-60(TB) leukemia; test: NCI-60 one-dose screen, 48 h (100 = growth as untreated, 0 = no growth, -100 = all killed); conditions: 10 µM unless noted

Row | SMILES | growth
1 | [2H]c1cc2c(c([2H])c1F)/C(=C/c1[nH]c(C)c(C(=O)NCCN(CC)CC)c1C)C(=O)N2 | 4.9% (active)
2 | COc1ccc(NC(=O)Nc2ccc(-c3cccnc3)cc2N2CCC(CO)CC2)cc1 | 88.6% (inactive)
3 | CCCCN1CCCn2c1nc1c2c(=O)n(CCC)c(=O)n1CCC | 109% (inactive)
4 | Cc1c(C(N)=O)sc2ncn(CC(=O)Nc3ccc(Cl)cc3)c(=O)c12 | 110% (inactive)
5 | O=Cc1ccc(Cl)c(Cl)c1 | 106% (inactive)
6 | CNC(=O)N/N=C/c1ccc([N+](=O)[O-])o1 | 66.4% (inactive)
7 | O=C(/C(=C/c1ccc([N+](=O)[O-])cc1)SCc1ccccc1)c1ccc(Cl)cc1 | 74.4% (inactive)
8 | Cc1c(C(N)=O)sc2ncn(Cc3ccccc3)c(=O)c12 | 118% (inactive)
9 | O=C1C=CC(=O)N1CCCCCCCCCCN1C(=O)C=CC1=O | 12.2% (inactive)
10 | CN(C)CCCC1(c2ccc(F)cc2)OCc2cc(-c3ccc4cc[nH]c4c3)ccc21 (stereo not given) | 27.6% (inactive)
11 | C[C@]12CC[C@@H]3c4cc(OC(F)F)c(OS(N)(=O)=O)cc4CC[C@H]3[C@@H]1CC[C@@H]2OS(N)(=O)=O | 13.1% (inactive)
12 | O=C1/C(=C/c2ccc([N+](=O)[O-])s2)Oc2cc(Cl)ccc21 | -11.7% (active)
13 | C=C(C)[C@@H]1C[C@@H]2Cc3cc(Cl)ccc3N1O2 | -8.6% (active)
14 | CCc1c(Nc2ccc(C)cc2)[nH]c(N)nc1=S | 99.8% (inactive)
15 | O=C1CSC(=S)N1CCc1ccc(O)cc1 | 92% (inactive)
16 | CC(C)CC(=O)Nc1n[nH]c2c1CN(C(=O)C1CCN(C)CC1)C2(C)C | -26.2% (active)
17 | COc1cc(C)c2sc3ccccc3c(=O)c2c1NCCN(C)C | 61.2% (inactive)
18 | C=CCOc1ccc(/C(Cl)=N/N=C(\Cl)c2cc(OC)c(OC)c(OC)c2)cc1 | 39.6% (inactive)
19 | CCCCC[C@H]1CC=C2C(=O)C=C[C@@H]2CC=CCCCC(=O)O[C@@H](CCCCC)CC=C2C(=O)C=C[C@@H]2CC=CCCCC(=O)O[C@@H](CCCCC)CC=C2C(=O)C=C[C@@H]2CC=CCCCC(=O)O1 | -32.4% [8.75 µM] (active)
20 | O=C(Nc1ccc2ncnc(Nc3cccc(C(F)(F)F)c3)c2c1)c1cccs1 | 47.9% (inactive)

Row | SMILES | growth
21 | Cc1ccc(-c2csc(NC(=O)c3ccccc3CN3C(=O)c4ccccc4C3=O)n2)cc1 | 95.3% (inactive)
22 | CCCCC1COc2cccc3c2N1C=C/C3=C\C(=O)N(C)c1cccc(Cl)c1 (stereo not given) | 98.7% (inactive)
23 | COc1cccc(/C=N\NC(=O)c2ccncc2)c1O | 9.43% (active)
24 | COc1ccc(NC(=O)c2ccc(-c3ccccc3)cc2)c(C(N)=O)c1 | 61.7% (inactive)
25 | CC(=O)Nc1ccccc1-c1n[nH]c(=O)[nH]c1=O | 109% (inactive)
26 | O=C(NN1C(=O)CSC1c1cccc([N+](=O)[O-])c1)c1ccc(NC(=O)c2ccccn2)cc1 (stereo not given) | 67.6% (inactive)
27 | O=c1nc2n(nc1/C=C/c1ccco1)CC(c1ccc(Cl)cc1)=NN2 | 70.1% (inactive)
28 | CN(C)CCOc1ccccc1NC1=C(Cl)C(=O)C(Nc2ccccc2OCCN(C)C)=C(Cl)C1=O | -18.9% (active)
29 | OCc1cnc2ccccc2c1NC1CCCCCC1 | 88.5% (inactive)
30 | COC(=O)c1ccc2oc(NC(=O)c3ccc(Nc4ccc([N+](=O)[O-])cc4C)c([N+](=O)[O-])c3)nc2c1 | 99.7% (inactive)
31 | C=C1C[C@H](O)[C@H](Br)C(C)(C)[C@@]12CCC(C)=C(Cl)C2 | -8.6% (active)
32 | NC(=O)c1c(NC(=O)c2ccc3c(c2)OCO3)sc2c1CCC(=O)C2 | -58.3% (active)
33 | CC1(C)N=C(N)N=C(N)N1c1ccc(F)c(C(F)(F)F)c1 | 13.4% (inactive)
34 | CCN(CC)CCCNc1cccc2c(C)cc(OC)nc12 | 106% (inactive)
35 | O=C(/C(=C/c1cccc([N+](=O)[O-])c1)c1ccccc1)c1ccccc1 | 10.6% (inactive)
36 | OC(c1ccc(F)c(C(F)(F)F)c1)c1cnccc1NC1CCCCC1 (stereo not given) | 30.9% (inactive)
37 | O=C(N/N=C/[C@H](O)[C@@H](O)[C@@H](O)[C@H](O)CO)c1ccc(NC(=O)c2cccnc2)cc1 | 101% (inactive)
38 | C=C(C)[C@@H]1CC[C@]2(C(=O)NCCCN(CCC#N)CCC#N)CC[C@]3(C)[C@H](CC[C@@H]4[C@@]5(C)CCC(=O)C(C)(C)[C@@H]5CC[C@]43C)[C@@H]12 | 100% (inactive)
39 | NC(=O)c1c(NC(=O)c2ccc(C(F)(F)F)cc2Cl)sc2c1CCC(=O)C2 | -12.9% (active)
40 | N#Cc1cnc2ccc(NCc3cnc[nH]3)cc2c1Nc1ccc(F)c(Cl)c1 | 79.4% (inactive)
